# Results reported in ChEMBL document CHEMBL4513216, “Probing the Open Global Health Chemical Diversity Library for Multistage-Active Starting Points for Next-Generation Antimalarials” (ACS Infect Dis, 2020).
# Out of some 69,000 compounds screened, about 8,600 (12%) showed an effect of 50% or more. The list comes from a sample in which strong results are over-represented; it also holds similar structures and randomly drawn compounds.
# System: Plasmodium berghei
# Assay: Screen against P. berghei liver stage (PbLuc), transformed with Luciferase, at 10uM
# Assay type: functional, HepG2
# Conditions: tested at 10 uM
row,Compound,INHIBITION
1,Cc1ccc(C(=O)N(C)CCOc2ccccc2F)c(=O)[nH]1,-10.3%
2,COc1ccc(N2CCNC(C(N)=O)C2)cc1 (stereo unspecified),7.19%
3,CC1=N[C@@]2(CC[C@@H]3CN(CC(C)C)C[C@@H]32)C(=O)N1C,18.5%
4,c1cc(CN2CCOCC3(C2)CN(Cc2nccs2)CCO3)ccn1 (stereo unspecified),34.4%
5,COc1ccc(CN2CC[C@H](NC(C)=O)[C@@H](O)CC2)c(OC)c1,35.3%
6,Cc1noc([C@@H]2CC[C@@H]3[C@@H](CCN3S(C)(=O)=O)O2)n1,-10.3%
7,COC(=O)Cn1c(C)cc(=O)n2nc(-c3cccs3)nc12,29.2%
8,Cn1cc(C2CCCN2CCCn2c(=O)oc3ccccc32)cn1 (stereo unspecified),1.84%
9,N#Cc1ccsc1C(=O)N1CCCN(Cc2cscn2)CC1,-14%
10,CCO[C@H]1CN(C(=O)c2ccc3c(c2)OCO3)[C@@H]2COC[C@H]12,57.9%
11,Cc1c(C)n2c(SCC(=O)N3CCC(C)CC3)nnc2[nH]c1=O,-5.1%
12,CNc1cc(N2CCCC2CNCc2ccccn2)ncn1 (stereo unspecified),-21.3%
13,Cc1cccc(C2(C(=O)NS(=O)(=O)c3cnn(C)c3)CCCC2)c1,53.5%
14,CNC(=O)c1cnc(/C=C/c2ccc(OC)c(O)c2)s1,40.1%
15,O=C(NCCNc1cnccn1)N1CCN(c2nccs2)CC1,29.2%
16,CC(=O)N1CCN(c2nc(C(F)(F)F)nc3sc(C)c(C)c23)CC1,34.4%
17,COCCC(=O)Nc1nccn1Cc1ccc(Br)cc1,23.9%
18,O=C(NCCn1cccn1)Nc1cc(C(=O)N2CCOCC2)ccc1Cl,45.2%
19,C[C@@H]1CN(C(=O)CCN2CCCC2)CC[C@@]1(O)C1CCC1,27.9%

row,Compound,INHIBITION
1,CC(C)CCN1CCc2c(C(=O)N(C)Cc3ccccn3)nn(C)c2C1,48.2%
2,CC(C)N1CCN(C(=O)Nc2cnc3c(cnn3C(C)C)c2)CC1,27.6%
3,C[C@@H]1CN(CCC(=O)NCc2ccccc2Cl)CC[C@@]1(O)C1CCC1,41.4%
4,O=C(c1cc[nH]n1)N1CCc2c(nc(N3CCCCC3)[nH]c2=O)C1,3.91%
5,Cc1cccc(CNC(C)c2ccc(OCC(=O)NC3CC3)cc2)c1 (stereo unspecified),15.3%
6,Cc1ccc(N2CC[C@H](O)[C@@H]2Cc2cnn(C)c2)nn1,-15.9%
7,Cc1ccc(S(=O)(=O)c2ncccc2CN2CCN(CCO)CC2)cc1,68.4%
8,COCCNC(=O)[C@@H]1CN(Cc2sccc2C)C[C@H]2OCC[C@H]21,16.8%
9,Cc1cc2c(=O)n3c(nc2s1)CCN(C(=O)c1sc(C)nc1C)CC3,80.9%
10,CNCc1ccc(OCc2ccc3c(c2)OCCO3)cc1,-0.621%
11,C1CC(CO[C@@H]2CC[C@H]3[C@H]2OCCN3CC2CC2)CCO1,-11.6%
12,CC(C)C(=O)NC1CCCN(C(=O)c2ccccc2O)C1 (stereo unspecified),8.64%
13,CCCS(=O)(=O)N1C[C@@H]2C[C@H](C(=O)N3CCN(C)CC3)[C@H](C1)O2,21.1%
14,Cn1ccnc1CN1CCC2(CC1)COC2,61.3%
15,c1ccc(Oc2cccc(OC34CCCN(CC3)C4)c2)cc1 (stereo unspecified),65.7%
16,CN(C)c1ncccc1N(C)C(=O)Cn1cc(-c2ccccc2)nn1,-0.85%
17,CC1CCN(S(=O)(=O)N2Cc3ccccc3C[C@H]2C(N)=O)CC1,43.2%
18,CC(=O)N1N=C(COc2ccc(C)cc2)OC1c1ccc(N(C)C)cc1 (stereo unspecified),11.9%
19,CC(=O)NC1CCCN(C(=O)NCc2cc[nH]n2)C1 (stereo unspecified),31.9%

row,Compound,INHIBITION
1,Cc1ccc(CN2CC[C@H]3CO[C@H](CN(C)Cc4ccco4)[C@H]3C2)s1,18.7%
2,CC(C)n1ccnc1C1CCCN(c2ccncc2F)C1 (stereo unspecified),32.1%
3,CN(CCOc1cccc(S(C)(=O)=O)c1)CC(F)F,31.1%
4,Cc1cc(N2CCCC3(CN(C)C(=O)O3)C2)c2cc3c(cc2n1)OCO3 (stereo unspecified),28.6%
5,COCCC(=O)N1CCCC2(CCC(=O)N2CCOC)CC1 (stereo unspecified),54.9%
6,O=C([C@@H]1COC[C@H]2CN(C3CCCC3)C[C@H]21)N1CCC(F)CC1,50.3%
7,CC1(C)Cc2ccc(C(=O)NC3CCOCC3)c(O)c2O1,-42.8%
8,COc1cccc(NC(=O)NC2(c3noc(CN(C)C)n3)CCCC2)c1,16.2%
9,COc1ccc(CN2CCn3cc(CNC(=O)CC4CC4)nc3C2)cc1,40.4%
10,Cc1ccccc1C(CC(=O)N1CCc2sccc2C1)NC(N)=O (stereo unspecified),3.3%
11,CS(=O)(=O)NC1CCCN(C(=O)NCc2cccnc2)C1 (stereo unspecified),-6.62%
12,CNC(=O)C1(c2cnccn2)CCCN1C(=O)c1ccccc1C (stereo unspecified),30.4%
13,CCn1ccnc1CN1CCN(CCOc2ccc(C#N)cc2)CC1,52.3%
14,CC(=O)N(Cc1ncc(C(C)C)o1)C1CCN(CC2CCC2)C1 (stereo unspecified),32.65%
15,CCOc1ccc(NC(C)=O)cc1S(=O)(=O)Nc1ccon1,7.83%
16,CNc1ccc(C)cc1C(=O)N1CCCC2(CCNC2)C1 (stereo unspecified),33.7%
17,CCCc1nc(N2CCC(CCO)CC2)c2cnn(C)c2n1,60%
18,CCOc1ccccc1C(C(=O)O)N(C)CC1CCOCC1 (stereo unspecified),41.3%
